Screening data as filed in PubChem.
A selection: hits, their analogues and other compounds. The true share with any hit is near 3.2%.
YjeE inh = displaces an ADP probe from E. coli YjeE (TsaE) | P0AF67 | purified YjeE enzyme, qHTS inhibition assay | Potency, µM | 71,000 compounds, 0.05% hits | AID 605
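Purified YjeE (10 uM) with BODIPY Texas Red-labeled ADP probe (2 uM); compounds pin-transferred, 15 min at room temperature. Binding inhibition read as decreased fluorescence polarization; ADP titration as control.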
BRCT inh red = disrupts BRCA1 BRCT binding to phosphoprotein, red fluorophore readout; P38398; BRCT-phosphopeptide binding, red fluorescence polarization; Potency, µM (titrated, usually from 76.9 µM), for the others: at the top dose activity change, negative = inhibition, hits mostly inhibitors; 75,000 compounds, 0.03% hits; note: % is set by controls: 0 for no effect and ±100 for the full control effect
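Rhodamine-labelled pBACH1 10-mer (100 nM) bound to BRCT domain (100 nM) at pH 7.3; compounds incubated 12 min room temperature, polarization read. Free peptide defines full inhibition; unlabelled decapeptide titrated as control.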
BRCT PPI green = inhibitors of human BRCA1 BRCT-phosphoprotein interaction (green fluorophore); Potency, µM (doses to about 76.9 µM), for inactives: top-dose activity change, negative = inhibition, hits mostly inhibitors; 75,000 compounds, 0.05% hits; BRCA1 BRCT-phosphopeptide binding, green fluorescence polarization; AID 875;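 note: potency is the fitted concentration of half-maximal effect; plate controls were peptide without protein for full effect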
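Compounds were incubated for 12 min at room temperature with a complex of 100 nM fluorescein-tagged pBACH1 decapeptide and 250 nM His-tagged BRCT protein. Buffer was phosphate pH 7.3 with EDTA, DTT and Tween 20. Disruption of binding lowers the polarization signal.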
TSHR ag = TSH receptor (human) agonism; P16473; HEK293-CNG-TSHR cells (CNG channel as cAMP sensor), membrane potential dye, cAMP; Potency, µM (doses to about 57.1 µM), for inactives: at the highest dose activation, hits mostly activators; 73,000 compounds, 0.48% hits; active = well fitted activation curve with a large enough effect in the main read-out, with a control signal flat, not every such curve was filed as active; inconclusive = small, poorly fitted or top-dose-only effect, or a change in a side signal; inactive = no such curve, though single readings can be large or run the other way; % of control where 0% means no effect;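 note: the control signal comes from parental cells without the receptor; potency is the fitted concentration of half-maximal effect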
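cAMP rise detected as CNG-channel membrane depolarization by fluorescent dye (emission 590 nm), 30 min after compound, following 60 min dye loading containing 100 uM RO 20-1724 at room temperature. Cells: TSHR/CNG HEK 293, with parental CNG HEK 293 as control.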
DNA Pol III inh = blocks replication by bacterial DNA polymerase III holoenzyme; reconstituted DNA polymerase III holoenzyme replication, biochemical; Potency, µM (top dose mostly 57.1 µM), inactives show at the highest dose activity change, negative = inhibition; 71,000 compounds, 0.25% hits; AID 603; note: potency is the fitted concentration of half-maximal effect; % is set by controls: 0 for no effect and ±100 for the full control effect
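Reconstituted *E. coli* holoenzyme (0.35 nM Pol III, 1 nM beta, 154 nM SSB, 2 nM primase) was preincubated with compound for 15 min at RT. Synthesis on 1.4 nM ssM13Gori ran 35 min, then was stopped with PicoGreen/EDTA and read as dsDNA fluorescence.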
HEK293 cAMP ctrl = counter-screen for TSHR agonists: cAMP increase in parental HEK293; Potency, µM (series often up to 57.1 µM), inactives show at the highest dose activation, actives largely listed as activators; parental HEK293 CNG cAMP sensor, membrane potential fluorescence; 73,000 compounds, 2.5% hits; note: potency is the fitted concentration of half-maximal effect; % of control where 0% means no effect; nearly all actives have a fitted effect of over 55% in size
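Counterscreen for endogenous-receptor signalling: CNG-channel HEK 293 cells report cAMP rise by membrane depolarization. After 60 min dye equilibration with 100 uM RO 20-1724, compounds incubated 30 min before bottom-read fluorescence at 590 nm.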
Active calls of the source: *; i = inactive; ? = inconclusive; . = no result given; [ ] = dose if it differs, or a comment. Unless noted, calls come from the whole dose curve; as a rule, active = well fitted curve in the direction sought with a large enough effect; inconclusive = small, poorly fitted or top-dose-only effect, or another doubt; inactive = no such curve, though single readings can be large; an effect the other way counts as inactive or inconclusive.

SMILES	YjeE inh	BRCT inh red	BRCT PPI green	TSHR ag	DNA Pol III inh	HEK293 cAMP ctrl
Sc1ccc2ccccc2c1CNCc1ccccc1	i	-4%[15.4 µM]	-1%[15.4 µM]	-2%[11.4 µM]	-10%[11.4 µM]	6%[11.4 µM]
Cc1ccc(-c2nnn(CC(=O)N(Cc3ccccc3)C(C(=O)NC(C)(C)C)c3ccncc3)n2)o1 (configuration not stated)	i	0%	-1%	29%	-6%	28%
Cc1cc(C)n(-c2ccc(C(=O)OCc3nnc(-c4ccccc4)o3)cc2)n1	i	-1%	0%	?	-3%	32µM*
Cc1cc(C)nc(-n2nc(C)cc2NC(=O)CN2CCCC(C)C2)n1 (configuration not stated)	i	-2%	1%	?	-5%	?
O=C(O)CN(CCN(CC(=O)O)CC(=O)O)CC(=O)O.[Cu]	i	1%[15.4 µM]	0%[15.4 µM]	-2%[11.4 µM]	-7%[11.4 µM]	-8%[11.4 µM]
CNS(=O)(=O)c1ccccc1C(=N)c1ccccc1	i	1%[15.4 µM]	-1%[15.4 µM]	0%[11.4 µM]	-10%[11.4 µM]	5%[11.4 µM]
C=CCn1c(-c2cccs2)nc2ccccc21	i	-3%	1%	.	-6%	20%
COc1cccc(-c2nc(NCc3ccccc3)c3ccccc3n2)c1	i	0%	0%	?	2%	32µM*
CC(=O)Oc1cc(OC(C)=O)c2c(=O)cc(-c3ccc(OC(C)=O)c(OC(C)=O)c3)oc2c1	i	1%	-4%	-6%	-11%	-10%
Cc1cccc(C)c1NC(=O)C(c1cccs1)N(Cc1ccco1)C(=O)Cn1nnc2ccccc21 (configuration not stated)	i	0%	-1%	?	-3%	16µM*
CN(C)C[C@H]1CCC[C@@H](CN(C)C)C1=O	i	1%[15.4 µM]	1%[15.4 µM]	-5%[11.4 µM]	-3%[11.4 µM]	20%[11.4 µM]
N=C(N)[C@H](N=Nc1ccccc1)C(N)=O	i	2%[15.4 µM]	-1%[15.4 µM]	2%[11.4 µM]	-3%[11.4 µM]	5%[11.4 µM]
CC(=O)NC(N1CCCCC1)C(F)(F)C(F)(F)C(F)(F)C(F)F (configuration not stated)	i	0%	-3%	1%	2%	-1%
Cc1ccc(-c2nnc(CSc3nnc(COc4ccccc4)n3-c3ccc(C)cc3)o2)cc1	i	-2%	-7%	?	-2%	25µM*
COc1ccccc1NC(=O)CSc1nnnn1-c1ccc2c(c1)OCO2	i	0%	-1%	18%	-2%	9%
CCCCn1c(SCC(=O)Nc2nnc(C(C)C)s2)nc2c1c(=O)n(C)c(=O)n2C	i	-1%	-3%	?	0%	1.6µM*
C=C(N(C)C)[C@]1(C)C[C@H]1[C@H](NC(=O)CNC(=O)OCc1ccccc1)c1ccccc1	i	-2%	-3%	?	-11%	16µM*
COc1ccc(Oc2ncc3nc(C)c(=O)n(CCc4ccccc4)c3n2)cc1	i	0%	-2%	?	-6%	?
c1coc(C2Nc3cccc4cccc(c34)N2)c1	i	?	?	-27%	4µM*	-19%
CCC1(C)Cc2ccccc2/C(=C/C(=O)N2CCCCC2)N1 (configuration not stated)	i	0%	0%	?	-4%	16µM*
S=C(S)NCCCn1ccnc1	i	-1%[15.4 µM]	-1%[15.4 µM]	4%[11.4 µM]	-3%[11.4 µM]	-2%[11.4 µM]
CCC(=O)N(Cc1cc2cc(OC)ccc2[nH]c1=O)c1ccc(C)cc1C	i	2%	4%	?	-1%	32µM*
O=C(O)CSc1nnc(CNc2ccc(Cl)cc2)n1Cc1ccccc1	i	-1%	2%	?	-9%	32µM*
